Reference: PubChem BioAssay (EPA / NIEHS)
Records with an inconclusive call do not appear. Active and inactive are the calls of the source. The calls were made as follows, unless noted: active = hit-call score of the fitted dose curve at least 0.9, where 1 is the maximum; inactive = score below 0.9.

What was measured:
[1] = CCTE_Shafer_MEA_dev_network_spike_duration_std: CCTE's Neural Network Formation Assay for Standard Deviation of Network Spike Duration, Shafer Lab (AID 2284052);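 also: area under curve of spike duration SD across recording days 5 to 12; hits are decreases in network spike duration SD versus DMSO vehicle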
How it was run: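 Read-out is the trapezoidal area-under-the-curve across recordings made on days 5, 7, 9 and 12, fitted in the negative direction against DMSO baseline. Neurons were primary rat cortical cells treated from day 0, with treatment renewed at each feed.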

[2] = CCTE_Shafer_MEA_dev_per_network_spike_spike_number_mean: CCTE's Neural Network Formation Assay for Mean Number of Spikes in a Network Spike, Shafer Lab (AID 2284053)
How it was run: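 Continuous twelve-day exposure of developing rat cortical networks grown over 16 microelectrodes per well; spontaneous firing is captured at four time points, and the per-network-spike spike number is integrated over development by trapezoidal AUC.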

[3] = CCTE_Shafer_MEA_dev_per_network_spike_spike_percent: CCTE's Neural Network Formation Assay for Percent of Spikes in a Network Spike, Shafer Lab (AID 2284054)
How it was run: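 Primary rat cortical neurons on 16-electrode MEA wells (PEI-coated, laminin at plating), exposed from day 0 with renewal at DIV 5 and 9; spikes within 0.05 s of network-spike peaks over total spikes, AUC across days 5, 7, 9, 12.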

[4] = CCTE_Shafer_MEA_dev_LDH: CCTE's Lactate Dehydrogenase Assay for Cytotoxicity in the Neural Network Formation Assay, Shafer Lab (AID 2284068; active = hit-call score of the fitted dose curve at least 0.9, where 1 is the maximum;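 also: exposure for twelve days from plating with re-dosing on DIV 5 and 9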)
How it was run: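 Cytotoxicity companion to network-formation recordings: rat cortical neurons received compound over 12 days of development, re-dosed at DIV 5 and 9 feeds. Viability was inferred from LDH enzyme activity relative to DMSO.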

[5] = CCTE_Shafer_MEA_acute_LDH: CCTE's Lactate Dehydrogenase Assay for Cytotoxicity in the Neural Acute Assay, Shafer Lab (AID 2284086; active = hit-call score of the fitted dose curve at least 0.9, where 1 is the maximum;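 also: active means LDH release rises above DMSO vehicle level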)
How it was run: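 Medium from rat cortical neuron MEA cultures sampled right after the 40 min compound-exposure recording; released LDH measured by absorbance at 490 nm. Analyzed as signal gain relative to DMSO.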

[6] = CCTE_Shafer_MEA_dev_mutual_information_norm: CCTE's Neural Network Formation Assay for Mutual Information Normalization, Shafer Lab (AID 2284091)
How it was run: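 Rat cortical cultures, 48-well MEA, continuous exposure DIV 0–12 with full media/compound change DIV 5 and 9. Readout: inter-electrode mutual information, AxIS adaptive spike detection; AUC across DIV 5/7/9/12 recordings; DMSO baseline, negative fitting direction.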

[7] = CCTE_Shafer_MEA_dev_correlation_coefficient_mean: CCTE's Neural Network Formation Assay for Mean Correlation Coefficient, Shafer Lab (AID 2284093)
How it was run: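 Read-out: well-mean correlation coefficient of spike trains between electrode pairs, collapsed over four recording days as trapezoidal area-under-the-curve. Developing rat cortical neuron networks grown on MEAs received test chemical continuously from plating.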

[8] = IUF_NPC1b_proliferation_BrdU_72hr: Leibniz Research Institute for Environmental Medicine (IUF) 72-hour Neural Progenitor Cell Bromodeoxyuridine (BrdU) Proliferation Assay (NPC1b) (AID 2284207)
How it was run: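 hNPC spheres (primary, GW 16-19 fetal cortex), single sphere/well, EGF+FGF medium; 72 h compound, no renewal; BrdU pulse last 16 h; luminescent ELISA; activity vs DMSO baseline; growth-factor withdrawal as positive control.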

[9] = IUF_NPC1a_proliferation_area_72hr: Leibniz Research Institute for Environmental Medicine (IUF) 72-hour Neural Progenitor Cell Proliferation Area Assay (NPC1a) (AID 2284208)
How it was run: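 Measured in 3D suspension: each well held one primary hNPC sphere grown with EGF and FGF at pH 7.2-7.6. Compound stayed on for 72 h, then area was imaged; spheres lacking growth factors defined reduced proliferation.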

[10] = IUF_NPC1_viability_72hr: Viability Assessment at 72 hours in the Leibniz Research Institute for Environmental Medicine (IUF) Neural Progenitor Cell Proliferation Assay (NPC1) (AID 2284209)
How it was run: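 Single spheres (0.25-0.35 mm) of human fetal cortex-derived neural progenitor cells were grown in proliferation medium with EGF and FGF at 37C and 5% CO2. They were exposed for 72 h without renewal, and viability was read by alamar blue resorufin fluorescence.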

[11] = CCTE_Mundy_HCI_Cortical_Synap_Neur_Matur_NeuriteSpotCountPerNeuriteLength: CCTE's Synaptogenesis and Neurite Maturation Assay in rat cortical cells for Neurite Spot Count per Neurite Length, Mundy Lab (AID 2284210)
How it was run: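 Rat primary cortical cultures, glia arrested with AraC at DIV 5, were dosed with media change at DIV 7 and fixed at DIV 12. Synaptophysin puncta per MAP2-labelled neurite length were quantified by high-content imaging versus DMSO.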

[12] = CCTE_Mundy_HCI_Cortical_NOG_NeuriteLength: CCTE's Neurite Outgrowth Assay in rat cortical cells for Neurite Length, Mundy Lab (AID 2284213)
How it was run: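 Neurite length was read by high-content imaging of βIII-tubulin-labelled neurites in rat primary cortical cultures. Activity was fitted relative to DMSO.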

[13] = CCTE_Mundy_HCI_Cortical_Synap_Neur_Matur_NeuriteSpotCountPerNeuron: CCTE's Synaptogenesis and Neurite Maturation Assay in rat cortical cells for Neurite Spot Count per Neuron Count, Mundy Lab (AID 2284215)
How it was run: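 Developing rat cortical neurons, with glia suppressed by AraC, are exposed to chemicals from DIV 7 to DIV 12. Automated fluorescence imaging of MAP2-labelled neurites and synaptophysin puncta yields a count per neuron, normalised against DMSO wells.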

[14] = CCTE_Mundy_HCI_Cortical_Synap_Neur_Matur_SynapseCount: CCTE's Synaptogenesis and Neurite Maturation Assay in rat cortical cells for Synapse Count, Mundy Lab (AID 2284218)
How it was run: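 Rat primary cortical cultures, AraC at DIV 5, chemical dosing DIV 7 to DIV 12 (288.33 h). Fixed cells stained for MAP2, synaptophysin and Hoechst; synapses per neuron counted by high-content imaging, loss of signal versus DMSO.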

[15] = CCTE_Mundy_HCI_hN2_NOG_NeuriteCount: CCTE's Neurite Outgrowth Assay in human hN2 cells for Neurite Count, Mundy Lab (AID 2284219; active = hit-call score of the fitted dose curve at least 0.9, where 1 is the maximum)
How it was run: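 In this morphology assay, hNP1-derived neurons received test chemical 2 h post-plating and were fixed two days later in warm paraformaldehyde/sucrose containing Hoechst 33342. Neurites, labelled by rabbit anti-βIII-tubulin (1:800) and Alexa Fluor-488 (1:500), were counted automatically.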

[16] = CCTE_Mundy_HCI_hN2_NOG_NeuriteLength: CCTE's Neurite Outgrowth Assay in human hN2 cells for Neurite Length, Mundy Lab (AID 2284220; active = hit-call score of the fitted dose curve at least 0.9, where 1 is the maximum)
How it was run: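 Using βIII-tubulin immunofluorescence and Hoechst nuclear counterstain, this component quantifies neurite length in hNP1-derived neurons.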

[17] = CCTE_Mundy_HCI_Cortical_Synap_Neur_Matur_CellBodySpotCount: CCTE's Synaptogenesis and Neurite Maturation Assay in rat cortical cells for Cell Body Spot Count, Mundy Lab (AID 2284223)
How it was run: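 Chemicals were applied to AraC-treated rat primary cortical cells at DIV 7 and measured at DIV 12. Fixed cells were labelled for MAP2, synaptophysin and nuclei, and high-content imaging gave cell body synaptophysin spot counts per neuron relative to DMSO.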

[18] = CCTE_Mundy_HCI_hNP1_Pro_ResponderAvgInten: CCTE's Proliferation Assay in human neuroprogenitor cells, Mundy Lab (AID 2284224; active = hit-call score of the fitted dose curve at least 0.9, where 1 is the maximum;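 also: human neural progenitor cells hNP1 derived from WA09 embryonic stem cells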)
How it was run: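 Human neuroprogenitors (hNP1, WA09 lineage) receive test chemical after 40 to 44 hours of attachment. A four-hour BrdU pulse begins twenty hours later, followed by fixation and high content imaging; signal is referenced to DMSO controls.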

[19] = CCTE_Mundy_HCI_Cortical_NOG_NeuronCount: CCTE's Neurite Outgrowth Assay in rat cortical cells for Neuron Count, Mundy Lab (AID 2284236; active = hit-call score of the fitted dose curve at least 0.9, where 1 is the maximum;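 also: neurons counted by imaging betaIII-tubulin and Hoechst stained cortical cells; cells exposed to compound for about 48 hours before fixation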)
How it was run: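 Read-out: neuron number by high-content imaging of betaIII-tubulin (Alexa Fluor-488) and Hoechst-labelled rat primary cortical cells.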

[20] = CCTE_Mundy_HCI_hNP1_Casp3_7: CCTE's Caspase-Glo 3/7 Assay in human neuroprogenitor cells for Apoptosis, Mundy Lab (AID 2284240)
How it was run: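 Neuroepithelial-lineage stem cells from WA09 embryonic cells were treated with chemicals after 40–44 h of culture. Twenty-four hours later, caspase-3/7 activation was detected luminescently after a 30 min room-temperature reagent step, with DMSO as baseline.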

[21] = IUF_NPC2c_oligodendrocyte_migration_120hr: Leibniz Research Institute for Environmental Medicine (IUF) 120-hour Neural Progenitor Cell Migration Assay for Oligodendrocyte Migration (NPC2c) (AID 2284297);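 also: O4-positive oligodendrocyte migration distance divided by radial glia migration distance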
How it was run: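 Using fetal brain neural progenitor spheres differentiating in N2 medium at 37C, compounds were present for 120 h. Oligodendrocyte migration distance, normalized to radial glia migration, was measured from imaged O4 staining.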

[22] = IUF_NPC2a_radial_glia_migration_120hr: Leibniz Research Institute for Environmental Medicine (IUF) 120-hour Neural Progenitor Cell Migration Assay for Radial Glia Migration (NPC2a) (AID 2284298)
How it was run: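 Exposure of 0.3 mm primary hNPC spheres runs day 0 to 120 h with a half-volume medium change at day 3. Fixed cells get Hoechst staining; high-content analysis of nuclear positions yields radial glia migration distance per well, compared against DMSO controls.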

[23] = IUF_NPC2a_radial_glia_migration_72hr: Leibniz Research Institute for Environmental Medicine (IUF) 72-hour Neural Progenitor Cell Migration Assay for Radial Glia Migration (NPC2a) (AID 2284299)
How it was run: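 Human fetal neural progenitor spheres (0.3 mm) plated on poly-D-lysine/laminin in N2 differentiation medium and exposed from day 0 at 7 concentrations; radial glia migration distance from sphere edge measured at 72 h on brightfield images, mean of four directions, vs DMSO.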

[24] = IUF_NPC2b_neuronal_migration_120hr: Leibniz Research Institute for Environmental Medicine (IUF) 120-hour Neural Progenitor Cell Migration Assay for Neuron Migration (NPC2b) (AID 2284300)
How it was run: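 Fetal human NPC spheres migrate on PDL/laminin during 120 h compound treatment; neuronal migration distance, glia-normalized, scored versus DMSO control.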

[25] = IUF_NPC3_neuronal_differentiation_120hr: Leibniz Research Institute for Environmental Medicine (IUF) 120-hour Neuronal Differentiation Assay (NPC3) (AID 2284301)
How it was run: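 Primary human fetal neural progenitor spheres (GW 16-19, 0.3 mm) plated on poly-D-lysine/laminin in N2 medium, exposed from day 0 for 120 h with half-medium refresh at day 3. TUBB3+ cells as percent of Hoechst nuclei in migration area; DMSO baseline.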

[26] = IUF_NPC4_neurite_length_120hr: Leibniz Research Institute for Environmental Medicine (IUF) 120-hour Neuronal Morphology Assay for Neurite Length (NPC4) (AID 2284302)
How it was run: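 Human fetal cortex (GW 16-19) neural progenitor spheres, 0.3 mm, were plated on poly-D-lysine/laminin in N2 differentiation medium and exposed from day 0 for 120 h, half-feeding at day 3. Mean TUBB3+ neurite length (µm) came from skeletonized images, relative to DMSO.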

[27] = IUF_NPC5_oligodendrocyte_differentiation_120hr: Leibniz Research Institute for Environmental Medicine (IUF) 120-hour Oligodendrocyte Differentiation Assay (NPC5) (AID 2284304; active = hit-call score of the fitted dose curve at least 0.9, where 1 is the maximum;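 also: primary human fetal neural progenitor spheres plated to migrate and differentiate; share of O4-positive cells among Hoechst nuclei found by CNN image analysis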)
How it was run: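 After plating on poly-D-lysine/laminin, fetal-derived hNPC spheres differentiated for 120 h at 37C in compound-containing N2 medium, refreshed by half on day 3. O4 immunostaining over Hoechst nuclei in the migration zone gave oligodendrocyte percentage relative to DMSO.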

[28] = IUF_NPC2-5_cytotoxicity_72hr: Cytotoxicity Assessment at 72 hours in the Leibniz Research Institute for Environmental Medicine (IUF) Neural Progenitor Cell Migration and Differentiation Assay for Cytotoxicity (NPC2-5) (AID 2284306; active = hit-call score of the fitted dose curve at least 0.9, where 1 is the maximum;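 also: LDH release into supernatant measured by resorufin fluorescence marking membrane damage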)
How it was run: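 Human fetal (GW 16-19) neural progenitor spheres, 0.3 mm, plated on poly-D-lysine/laminin in N2 differentiation medium and exposed from day 0 to 7 concentrations plus solvent control (DMSO ≤0.1%). LDH-dependent resazurin-to-resorufin fluorescence in supernatant at 72 h.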

[29] = IUF_NPC2-5_cytotoxicity_120hr: Cytotoxicity Assessment at 120 hours in the Leibniz Research Institute for Environmental Medicine (IUF) Neural Progenitor Cell Migration and Differentiation Assay (NPC2-5) (AID 2284307; active = hit-call score of the fitted dose curve at least 0.9, where 1 is the maximum)
How it was run: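 Membrane-integrity loss is quantified by LDH in supernatant after five days of exposure of migrating, differentiating human fetal NPC spheres; seven serially diluted concentrations are tested with DMSO kept at or below 0.1%.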

[30] = IUF_NPC2-5_cell_number_120hr: Cell Number Assessment at 120 hours in the Leibniz Research Institute for Environmental Medicine (IUF) Neural Progenitor Cell Migration and Differentiation Assay (NPC2-5) (AID 2284308);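 also: count of Hoechst-stained nuclei in migration zone around plated human neural progenitor spheres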
How it was run: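 Seven-point serial dilutions plus solvent control were applied to plated 0.3 mm hNPC spheres at differentiation start, with medium half-replaced at day 3. Nuclei positive for Hoechst in the migration zone were enumerated at 120 h.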

[31] = IUF_NPC2-5_viability_120hr: Viability Assessment at 120 hours in the Leibniz Research Institute for Environmental Medicine (IUF) Neural Progenitor Cell Migration and Differentiation Assay (NPC2-5) (AID 2284312)
How it was run: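 Human fetal (GW 16-19) neural progenitor spheres of 0.3 mm were plated on poly-D-lysine/laminin in N2 differentiation medium and exposed from day 0 for 120 h, with half-medium refresh at day 3. Viability was read as alamar blue resazurin-to-resorufin fluorescence against DMSO.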

[32] = IUF_NPC1_cytotoxicity_72hr: Cytotoxicity Assessment at 72 hours in the Leibniz Research Institute for Environmental Medicine (IUF) Neural Progenitor Cell Proliferation Assay (NPC1) (AID 2284332; active = hit-call score of the fitted dose curve at least 0.9, where 1 is the maximum;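 also: rising LDH signal means more cytotoxicity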)
How it was run: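 Human fetal neural progenitor spheres (0.3 mm) in EGF/FGF proliferation medium, 37C, exposed 72 h without renewal. LDH release in supernatant read by resorufin fluorescence; gain of signal scored relative to dynamic range.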

Measured: outcome

CC1(C)S[C@@H]2[C@H](NC(=O)[C@H](N)c3ccc(O)cc3)C(=O)N2[C@H]1C(=O)O
inactive: all assays above
